The list is not random: actives were taken first. Their share in the collection is about 3.4%.
PKM2 act – PKM2 (human) enzyme activation; Potency, µM (series often up to 57.5 µM), inactives show top-dose activation, hits mostly activators; purified PKM2, Kinase-Glo ATP luminescence, activation; response scale: 0% is enzyme alone, no compound; 260,000 compounds, 0.34% hits; P14618; further: potency means the concentration at half of the fitted maximal effect; on the % scale 0 is the no-effect control and ±100 the full control effect; nearly all actives have a fitted effect of over 55% in size
Target sequence (P14618 whole entry, looked up): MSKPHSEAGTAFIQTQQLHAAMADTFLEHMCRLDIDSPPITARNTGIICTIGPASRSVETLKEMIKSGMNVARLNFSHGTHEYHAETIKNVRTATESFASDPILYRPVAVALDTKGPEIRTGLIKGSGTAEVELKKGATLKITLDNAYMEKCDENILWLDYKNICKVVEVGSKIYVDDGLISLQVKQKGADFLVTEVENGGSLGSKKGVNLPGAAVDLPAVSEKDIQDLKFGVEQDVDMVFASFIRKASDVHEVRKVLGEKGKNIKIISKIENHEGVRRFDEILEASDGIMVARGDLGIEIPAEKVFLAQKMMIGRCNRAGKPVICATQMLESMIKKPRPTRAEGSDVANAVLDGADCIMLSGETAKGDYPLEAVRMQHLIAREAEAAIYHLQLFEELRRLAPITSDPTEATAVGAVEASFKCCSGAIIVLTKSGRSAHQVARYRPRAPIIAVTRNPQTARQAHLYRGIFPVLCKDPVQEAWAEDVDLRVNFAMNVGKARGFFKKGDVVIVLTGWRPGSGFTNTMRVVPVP
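Purified hPK-M2 (>95% pure) converted ADP (0.1 mM final) to ATP with 0.5 mM PEP in 50 mM imidazole pH7.2, KCl, MgCl2, Tween 20, BSA; 1 h at room temperature. ATP detected by Kinase-Glo luminescence.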
GCN5L2 inh-1 – GCN5L2 (KAT2A) acetyltransferase inhibition | Q92830 | GCN5L2 HAT assay, ThioGlo1 CoA-SH fluorescence | Potency, µM (doses to about 58.9 µM), inactives show at the top dose activity change, negative = inhibition, actives largely listed as inhibitors | 390,000 compounds, 0.21% hits | AID 504327; further: potency means the concentration at half of the fitted maximal effect; on the % scale 0 is the no-effect control and ±100 the full control effect
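Free CoA generated was detected with ThioGlo1 (50uM) fluorescence at Ex340nm/Em540nm, read immediately and after 20 min at room temperature. Enzyme, 20 nM in HEPES pH 7.5 buffer, saw compounds 15 min before adding 75uM H3(1-25) peptide and 70uM acetyl-CoA.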
Mito fusion act – blocks mitochondrial division or promotes mitochondrial fusion; Potency, µM (series often up to 46.1 µM), for inactives: at the highest dose growth rescue (activation), actives largely listed as activators; S. cerevisiae fusion-defective mutant growth rescue, CellTiterGlo 48 h; 320,000 compounds, 0.23% hits; further: potency means the concentration at half of the fitted maximal effect; % of control where 0% means no effect; nearly all actives have a fitted effect of over 45% in size
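Yeast fusion mutant, YPEG (non-fermentable carbon), compound, 48 h at 37C non-permissive; CellTiterGlo added, 10 min RT, luminescence read. Rescued growth = division inhibition.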
VDR inhibitor – vitamin D3 receptor (human) inhibition | VDR-SRC2-3 peptide fluorescence polarization, 2 h | 400,000 compounds, 0.93% hits | AID 504847 | Potency, µM, without a hit: max response, negative = inhibition, usual class: inhibitors; further: potency means the concentration at half of the fitted maximal effect; on the % scale 0 is the no-effect control and ±100 the full control effect
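Fluorescence polarization assay measuring small-molecule disruption of VDR binding to the coregulator peptide SRC2-3. Compounds were pin-transferred (23 nl) into the reagent mix and incubated 2 h at room temperature before reading.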
PLK1 PBD block – inhibitors of human PLK1 polo-box domain binding | P53350 | 360,000 compounds, 2.8% hits | Potency, µM, for inactives: max response, negative = inhibition, actives largely listed as inhibitors | Plk1 PBD binding of FITC phosphopeptide, fluorescence polarization | AID 720504; further: potency means the concentration at half of the fitted maximal effect; series mostly up to about 57 µM; on the % scale 0 is the no-effect control and ±100 the full control effect; nearly all actives have a fitted effect of over 65% in size
GLS inhibitor – blocks human kidney-isoform glutaminase activity | Potency, µM (doses to about 45.5 µM), inactives show top-dose activity change, negative = inhibition, hits mostly inhibitors | O94925 | GLS enzymatic activity, qHTS titration | 410,000 compounds, 0.21% hits; further: potency means the concentration at half of the fitted maximal effect; on the % scale 0 is the no-effect control and ±100 the full control effect
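Read-out is an Amplex red fluorescence increase coupled through glutamate oxidase and HRP, measured before and after 30 min room-temperature incubation. hKGA is in 45 mM KH2PO4 (pH 8.2) with 0.02% Tween-20; glutamine added as 1mM solution.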
GCN5L2 inh-2 – human KAT2A HAT inhibition, hit confirmation; shares compounds with GCN5L2 inh-1; GCN5L2 HAT, ThioGlo1 CoA fluorescence, 20 min; Potency, µM, hits mostly inhibitors; 140 compounds, 70% hits
Active calls of the source: *; ? = inconclusive; · = no result given; ! = a repeat was not active; [ ] = remark or other dose. The call rests on the fitted dose curve; in most records, active means well fitted curve in the direction sought with a large enough effect; inconclusive means small, poorly fitted or top-dose-only effect, or another doubt; inactive means no such curve, though single readings can be large; an effect the other way counts as inactive or inconclusive.

SMILES	PKM2 act	GCN5L2 inh-1	Mito fusion act	VDR inhibitor	PLK1 PBD block	GLS inhibitor	GCN5L2 inh-2
CC(C)NC(=O)c1ccc(CSCc2ccccc2Cl)o1	·	0%	14%	-14%	-8%	7%	·
O=C(O)c1cccc(N/N=C/C2=C(Cl)c3cc(Cl)ccc3SC2)c1	-1%	28µM*	7%	-12%	21µM*	14%	14*
Nc1ccc(-c2nc3cc(N)ccc3n2CCO)cc1	14%	?	0%	-9%	-14%	19%	18*
Cn1c(SCC(=O)c2ccc(-c3ccccc3)cc2)nnc1-c1ccco1	?	28µM*	-2%	8%	-4%	-1%	?
CC(=O)NC(=S)Nc1sc2c(c1C(N)=O)CCC(C)C2 (stereo not given)	0%	20µM*	6%	15%	-22%	-11%	32*
Cc1ccc(NC(=O)C(c2ccccc2)N2Cc3ccccc3C2=O)cc1Cl (stereo not given)	·	-8%	·	13%	·	-3%	·
CCC(C)Sc1ccc(-c2nc3ccc(C)cn3c2NC2CCCCC2)cc1 (stereo not given)	·	20µM*	-6%	-29%	-2%	-3%	?
CCSS(=O)(=O)c1cccc2cccnc12	9%	3.2µM*	1%	16µM*	2.7µM*	10µM*	3.6*
CC(C)(c1ccc(O)c([N+](=O)[O-])c1)c1ccc(O)c([N+](=O)[O-])c1	·	·	·	17%	-5%	11%	·
NC(=S)NN=C1c2cc(Cl)ccc2-c2c1cc(Cl)cc2[N+](=O)[O-]	·	·	·	-23%	?	11%	·
O=C(NCCc1ccccc1)c1ccccc1C(F)(F)F	·	·	·	·	-10%	-1%	·
COc1ccccc1NC(=O)c1cccc2c(Br)cccc12	-2%	2%	0%	?	-5%	-5%	·
COc1cccc([C@@H]2Oc3ccc(Br)cc3C(=O)[C@H]2OC(=O)NCCOc2ccccc2)c1	·	·	·	-3%	·	·	·
O=C(NNC(=O)c1cccnc1)Nc1ccc(Cl)c(Cl)c1	0%	-3%	-2%	-6%	-6%	5%	·
CC1=NOC(=O)/C1=C\c1ccc(-c2ccc(Cl)c(C(=O)O)c2)o1	?	32µM*	-4%	?	2.1µM*	-6%	13*
CSc1ccccc1C(=O)Nc1ncn[nH]1	0%[11.5 µM]	35µM*	2%	-15%	-22%	1%	32*
O=[N+]([O-])C(=C1Nc2ccccc2N1)C(Cl)=C(Cl)Cl	-3%	35µM*	-9%	?	-16%	3%	23*
Cc1ccccc1NS(=O)(=O)c1c(C(=O)N2CCCCCC2)c(C)n(C)c1C	1%	-8%	5%	-27%	?	-4%	·
O=c1c2ccccc2sn1-c1cc(S(=O)(=O)N2CCOCC2)ccc1N1CCCC1	-99%	8.9µM*	?	?	3µM*	?	5.8*
Cc1nc(N2CCC(C)CC2)c2c(C)c(C(=O)Nc3ccc4c(c3)OCCO4)sc2n1	2%[0.46 µM]	-17%	24%	-17%	3%	0%	·
COc1ccc(N2C(=O)CSC23C(=O)N(CC(=O)Nc2ccccc2F)c2ccccc23)cc1 (stereo not given)	·	11%	·	4%	·	1%	·
CC1=NOC(=O)/C1=C\c1ccc(-c2cccc(Cl)c2)o1	16%	?	-7%	?	0.53µM*	-25%	?
Brc1ccc2[nH]c3nc(SCCN4CCOCC4)nnc3c2c1	-6%	-14%	1%	7%	-7%	21%	·
O=C(CCN1CCN(Cc2ccccc2)CC1)NNC(=O)Nc1cccc([N+](=O)[O-])c1	-7%	1%	3%	-8%	-14%	0%	·
O=C(Cc1cccc(C(F)(F)F)c1)Nc1ccc(S(=O)(=O)N2CCCC2)cc1	·	?	0%	4%	2%	-8%	·
SMILES	PKM2 act	GCN5L2 inh-1	Mito fusion act	VDR inhibitor	PLK1 PBD block	GLS inhibitor	GCN5L2 inh-2
CCOc1ccc(C(=O)OCC(=O)NC2CCCCCCC2)cc1	·	0%	8%	-1%	2%	-8%	·
CN(c1ccccc1)c1ccc(/C=C(\CCC(=O)O)c2nc3ccccc3s2)cc1[N+](=O)[O-]	0%	?	7%	-13%	24µM*	-5%	20*
O=C(C1=NN(c2ccccc2)C2C(=O)N(c3ccccc3Cl)C(=O)C12)c1ccccc1 (stereo not given)	11%	?	-18%	-9%	-19%	-15%	?
COc1cccc2c1NC(C(=O)O)C1CC=CC21 (stereo not given)	5%	11µM*	-5%	-18%	27µM*	2.8µM*	?
CCOc1ccccc1NC(=O)c1cnn2c(C(F)F)cc(-c3ccccc3)nc12	·	-5%	·	-13%	·	-2%	·
CC(C)CC1NC(=O)N(CC(=O)Nc2cc(S(=O)(=O)N3CCOCC3)ccc2Cl)C1=O (stereo not given)	·	-3%	·	-7%	-4%	3%	·
CC(=O)c1ccc(-c2nc3ccccc3n2C)o1	-37%	?	-10%	7%	-7%	2%	18*
O=C(COC(=O)c1c2c(nc3ccccc13)/C(=C/c1ccco1)CC2)NC1CCCC1	11%	13µM*	26%	-7%	?	18µM*	7.3*
O=C(O)c1cc(-c2ccc(-c3c(-c4ccc5c(c4)OCO5)noc3-c3ccsc3)cc2)nc2ccccc12	0%	20µM*	-10%	?	17µM*	4%	16*
COC(=O)CCCCCN1C(=O)NC(CC2CC2)C(C(=O)OCc2ccccc2)=C1C (stereo not given)	-4%	·	·	·	·	·	·
O=c1c2ccccc2sn1-c1cc(S(=O)(=O)N2CCOCC2)ccc1N1CCOCC1	-38%	1.6µM*	-9%	18µM*!	0.84µM*	?	4.1*

Source: PubChem
